In the supplement of paper PMC6555819:

Tests used:
Assay in all cases: PBM binding z-score (relative to random genomic background probes); higher = stronger binding; sequences stand for … in GC…GCGATTGACAGCGTAGAATGAAGG
[1] = tested on: RARb homodimer (NR concentration 270 nM)
Outline: (§1)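 For binding z-scores, the reference was random background probes on custom Agilent 4×180K protein-binding microarrays. These arrays were incubated 1 h with ligand-free nuclear receptor dimers in PBS pH 7.4, 2% milk, 0.02% Triton X-100, 1 mM DTT, 0.2 mg/mL BSA and 0.4 mg/ml salmon testes DNA. Fluorescence was scanned after antibody detection of each partner (one per run) and regression-normalized.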

[2] = tested on: RARg:RXRa (NR concentration 270 nM, RXRa partner concentration 90 nM)
Outline: as §1

[3] = tested on: RARg homodimer (NR concentration 270 nM)
Outline: as §1

[4] = tested on: RXRa DBDmut IVT, anti-RXR (DBD mutation: RXRa K156A/R161A, NR concentration 90 nM)
Outline: as §1

[5] = tested on: RXRa homodimer (NR concentration 180 nM)
Outline: as §1

[6] = tested on: THRa:RXRa (NR concentration 90 nM, RXRa partner concentration 90 nM)
Outline: as §1

[7] = tested on: THRa homodimer (NR concentration 90 nM)
Outline: as §1

[8] = tested on: VDR homodimer (NR concentration 270 nM)
Outline: as §1

| Sequence | PBM binding z-score [1] | PBM binding z-score [2] | PBM binding z-score [3] | PBM binding z-score [4] | PBM binding z-score [5] | PBM binding z-score [6] | PBM binding z-score [7] | PBM binding z-score [8] |
| --- | --- | --- | --- | --- | --- | --- | --- | --- |
| CCTGCTAGGTCATGGTCAGCTGATCTACAGTATG | 3.13 | 3.97 | 4.53 | 1.96 | 3.2 | 3.17 | 1.23 | 0.608 |
| ATCTCTAGGCAAAGATAGTTCAGTGAATGCAAAT | 0.533 | 0.288 | 0.586 | -0.0612 | -0.0781 | 0.0396 | -0.577 | 0.0259 |
| ATCTCTAGGTAAAGTTCAGTGGAAGATCGATAGA | 2.55 | 2.03 | 2.47 | 1.74 | 1.11 | 1.3 | 0.319 | 2.23 |
| CTCGAAAGGTCGGTTGAGATGAGTATACGGATAA | 1.74 | 2.2 | 2.5 | 0.887 | 2.01 | 1.72 | -0.23 | 0.738 |
| ACTATTAGTTGAGACCAGGGCAACCGATAGGTTG | 0.667 | 0.276 | 0.568 | -0.232 | 0.3 | 1.79 | 0.11 | 0.0358 |
| ATACCAAGGTGATCGTGAGGTAGTTGATACTAAC | 0.262 | 0.422 | 0.424 | -0.401 | 0.329 | 1.5 | 0.542 | 0.0713 |
| ATCTCTAGGAAAAGTTCAGTGAAAGATCGATAGA | 2.13 | 1.53 | 1.87 | 1.03 | 0.695 | 0.532 | -0.316 | 1.66 |
| TAGCCTAGGTCAGATTGGGCCAGTATACGCTATA | 2.06 | 2.79 | 3.72 | -0.225 | 1.25 | 3.56 | -0.0542 | -0.257 |
| CCTATTAGTTGACCATAAAGGCAACCGAAGCTCG | 0.622 | 0.557 | 0.504 | 0.578 | 0.337 | 0.39 | 0.543 | 0.626 |
| CCAGACAGGTGAAAGGTAATTCAGTCTGGTACGC | 0.45 | 1.04 | 0.643 | -0.17 | 1.68 | 0.696 | -0.243 | -0.314 |
| GGAACGAGGGCAAGCTGATAGCAGAGTTTGATGG | 0.957 | 1.17 | 1.95 | 1.68 | 0.6 | 0.878 | -0.593 | 1.03 |
| CGCCCAAGGTCAGAGAGGTCAGTGAATGCCGAGT | 5.43 | 6.31 | 6.93 | 3 | 5.42 | 4.15 | 2.33 | 5.31 |
| ATATGTAGGTTAAGGGTCATTCACGTTGGTTCGC | 3.78 | 4.72 | 3.42 | 2.33 | 6.15 | 3.36 | 1.12 | 4.09 |
| ATATGTAGGTTACATCCGGGTCATACAGGCTATG | 2.77 | 3.85 | 2.26 | 0.757 | 3.05 | 4.01 | 2.3 | 2.26 |
| TATACAGGGTAAAAGGCCAGAGTACGAATGTCGA | 1.6 | 1.56 | 1.59 | -0.337 | 1.11 | 0.651 | -0.663 | 0.418 |
| AGAATGAGGTTATTAAGATGAGGGAATTGCGGTC | 0.734 | 1.15 | 0.922 | 1.9 | 1.87 | 2.08 | 0.746 | 1.16 |
| ATATGTAAGTTAAGGGTCATTCAGGTTGGTTCGC | 3.8 | 3.97 | 3.2 | 2.13 | 4.89 | 3.5 | 1.55 | 4.67 |
| ACTATTAGTTGATTTAGGGCAACCGATACGACGC | 0.736 | 0.306 | 0.883 | 1.2 | 0.356 | 1.52 | 0.806 | 0.367 |
| GCTCTGAGGACAAGGTCAGAGCTTTGTCCGTAGA | 2.95 | 3.16 | 3.63 | 1.43 | 2.38 | 3.95 | 3.55 | 1.11 |
| TGAATGAGTTTAAAGATCAGGGAACGTGGCGTCG | -0.301 | 0.427 | 0.222 | 3.12 | 0.84 | -0.0905 | -0.483 | 2.88 |
| GCTTGTAGATCAAGGTCAAGAAAGACTAAGCTAA | 3.18 | 3.61 | 3.42 | 1.03 | 3.6 | 3.36 | 1.74 | 1.37 |
| TCTTGTAGGTCAACAGGAGGTTAAGAAAGATCGA | 3.98 | 6.27 | 5.18 | 1.42 | 4.53 | 3.41 | 0.603 | 0.658 |
| CGTCCAAGGTCAAAGGTCTGTGAAGAGATGACGG | 4.1 | 6.32 | 6.12 | 4.3 | 6.84 | 4.04 | 2.11 | 3.09 |
| TTCCCAAGGTGAGCTGAGGTCGTTGATCCAACTC | 1.95 | 1.28 | 0.949 | 0.117 | 1.34 | 4.52 | 2.4 | 2.61 |
| TGTCAAAGTTCAAAGGTAATGTAAGTATCCACAC | 3.63 | 5.97 | 5.84 | 4.44 | 6.5 | 3.15 | -0.177 | 3.96 |
| ATCTCTAGGTAACAAGTTCAGCGAAAGAGAGGAC | 2.17 | 2.04 | 1.72 | 0.87 | 1.27 | 1.74 | 0.96 | 3 |
| ATCTCTAGGTAAAGTTCCGTGAAAGATCGATAGA | -0.0472 | 0.28 | 0.381 | 0.35 | 0.0302 | 0.529 | 0.224 | 0.431 |
| CCTCGGAGGACAGAAGCTCAGAGCTGTCCGCTTT | -0.763 | -0.638 | -0.103 | -0.29 | -0.985 | -0.606 | -1.12 | -0.819 |
| GATACAGGGTCAAGGCCAGAGTGCGCGTATTGAT | 3.82 | 5.48 | 5.27 | 2.42 | 5.94 | 3.42 | 1.27 | 2.96 |
